# Experimental data as given in the supplement of paper PMC12067926.
# Test system: Carnobacterium 1 (Carnobacterium gallinarum)
# Test: relative growth (AUC of 72 h growth curve relative to DMSO control, dAUC) (ratio); higher = more growth (less inhibition), active = hit call of the paper
# Conditions: 20 µM;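 active = growth AUC significantly below the DMSO wells by Dunnett test; inactive = the rest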
# Description: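 Environmental bacterial isolates (Iceland stream sediment and Silwood Park soil) and whole stream-sediment communities were grown in LB from a 1:100 dilution with each pesticide at 20 µM (1% DMSO). A600 was read hourly for 72 h and the area under a spline-fitted growth curve (AUC) was computed. dAUC is the mean AUC of 3 biological replicates divided by the mean AUC of the DMSO controls. Significance was tested by Dunnett's test against the DMSO control.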
row,SMILES,relative growth
1,N#Cc1c(Cl)c(Cl)c(Cl)c(C#N)c1Cl,1.11 (inactive)
2,CNC(=O)c1cc(C#N)cc(C)c1NC(=O)c1cc(Br)nn1-c1ncccc1Cl,0.896 (inactive)
3,Fc1ccc([C@]2(Cn3cncn3)O[C@H]2c2ccccc2Cl)cc1 (racemic),0.995 (inactive)
4,COc1ccc(C(=CC(=O)N2CCOCC2)c2ccc(Cl)cc2)cc1OC (mixture of isomers),1.56 (inactive)
5,CCCC1COC(Cn2cncn2)(c2ccc(Cl)cc2Cl)O1 (stereo not given),0.835 (inactive)
6,CCc1cnc(C2=NC(C)(C(C)C)C(=O)N2)c(C(=O)O)c1 (stereo not given),1.06 (inactive)
7,O=[N+]([O-])/N=C1\NCCN1Cc1ccc(Cl)nc1,1.26 (inactive)
8,Cc1nnc(-c2ccccc2)c(=O)n1N,0.953 (inactive)
9,Clc1ccc(C(c2ccc(Cl)cc2)C(Cl)(Cl)Cl)cc1,1.1 (inactive)
10,Oc1ccccc1-c1ccccc1,0.744 (inactive)
11,CCOCn1c(-c2ccc(Cl)cc2)c(C#N)c(Br)c1C(F)(F)F,1.16 (inactive)
12,COC(=O)NC(=S)Nc1ccccc1NC(=S)NC(=O)OC,0.745 (inactive)
13,CCOc1ccc(C(C)(C)COCc2cccc(Oc3ccccc3)c2)cc1,0.99 (inactive)
14,CCCC(Cn1cncn1)c1ccc(Cl)cc1Cl (stereo not given),1.13 (inactive)
15,COC(=O)Nc1nc2ccccc2[nH]1,1.1 (inactive)
16,Cc1cccc2sc3nncn3c12,0.911 (inactive)
17,O=C1C2CC=CCC2C(=O)N1SC(Cl)(Cl)Cl (stereo not given),1.19 (inactive)
18,CC[C@H]1CCC[C@H](O[C@H]2CC[C@H](N(C)C)[C@@H](C)O2)[C@@H](C)C(=O)C2=C[C@@H]3[C@@H](C=C(C)[C@@H]4C[C@@H](O[C@@H]5O[C@@H](C)[C@H](OC)[C@@H](OC)[C@H]5OC)C[C@@H]34)[C@@H]2CC(=O)O1.CC[C@H]1CCC[C@H](O[C@H]2CC[C@H](N(C)C)[C@@H](C)O2)[C@@H](C)C(=O)C2=C[C@H]3[C@@H]4C[C@H](O[C@@H]5O[C@@H](C)[C@H](OC)[C@@H](OC)[C@H]5OC)C[C@H]4C=C[C@H]3C2CC(=O)O1,0.952 (inactive)
19,COP(=S)(OC)Oc1ccc(SC)c(C)c1,1.08 (inactive)
20,CC1COC(Cn2cncn2)(c2ccc(Oc3ccc(Cl)cc3)cc2Cl)O1 (stereo not given),1.19 (inactive)

row,SMILES,relative growth
1,Cc1cc(C2CC2)nc(Nc2ccccc2)n1,0.909 (inactive)
2,COP(=S)(OC)SCN1C(=O)c2ccccc2C1=O,1.04 (inactive)
3,CO/C=C(/C(=O)OC)c1ccccc1Oc1cc(Oc2ccccc2C#N)ncn1,1.27 (inactive)
4,CCNC(=O)NC(=O)/C(C#N)=N/OC,0.965 (inactive)
5,CN/C(=N/CC1CCOC1)N[N+](=O)[O-] (stereo not given),1.46 (inactive)
6,C#CCOc1ccc(CCNC(=O)C(OCC#C)c2ccc(Cl)cc2)cc1OC (stereo not given),1.18 (inactive)
7,CNC(=O)Oc1cccc2ccccc12,1.1 (inactive)
8,COc1cccc(C(=O)NN(C(=O)c2cc(C)cc(C)c2)C(C)(C)C)c1C,0.863 (inactive)
9,Cc1cc(C(C#N)c2ccc(Cl)cc2)c(Cl)cc1NC(=O)c1cc(I)cc(I)c1O (stereo not given),0.0215 (active)
10,COc1ccc(-c2ccccc2)cc1NNC(=O)OC(C)C,0.828 (inactive)
11,CNC(=O)/C=C(\C)OP(=O)(OC)OC,0.926 (inactive)
12,Cc1ccc(/N=C/N(C)/C=N/c2ccc(C)cc2C)c(C)c1,1.24 (inactive)
13,O=C(Nc1ccc(F)cc1F)c1cccnc1Oc1cccc(C(F)(F)F)c1,1.1 (inactive)
14,CO/C=C(/C(=O)OC)c1ccccc1COc1cccc(C(F)(F)F)n1,0.98 (inactive)
15,COCc1cnc(C2=NC(C)(C(C)C)C(=O)N2)c(C(=O)O)c1 (stereo not given),0.837 (inactive)
16,CC1(C(=O)Nc2ccc(O)c(Cl)c2Cl)CCCCC1,0.935 (inactive)
17,CCCN(CCC)C(=O)SCc1ccccc1,1.04 (inactive)
18,C/C(=N\C#N)N(C)Cc1ccc(Cl)nc1,1.32 (inactive)
19,CCCCOC(=O)[C@H](C)Oc1ccc(Oc2ccc(C#N)cc2F)cc1,0.961 (inactive)
20,COc1cc(OC)nc(NC(=O)NS(=O)(=O)c2ncccc2C(=O)N(C)C)n1,1.09 (inactive)
